ChEMBL document CHEMBL1961873, “Compounds: GSK PKIS; Assays: Nanosyn kinase panel” (2012)
Several values for one entry are separate records, joined by “and”; a condition that tells them apart may be missing. Equal entries are not always repeated.

Key:
[1] = target: Serine/threonine-protein kinase PAK 6 (Homo sapiens) (UniProt Q9NQU5); settings: at 1 µM;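 note: values are mean percent inhibition of PAK6 kinase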
[2] = system: Tyrosine-protein kinase ABL1 (Homo sapiens), P00519 [E255K]; settings: at 0.1 µM
[3] = system: Tyrosine-protein kinase ABL1 (Homo sapiens), P00519 [E255K]; settings: at 1 µM
[4] = system: Tyrosine-protein kinase ABL1 (Homo sapiens), P00519 [H396P]; settings: at 0.1 µM
[5] = system: Tyrosine-protein kinase ABL1 (Homo sapiens), P00519 [H396P]; settings: at 1 µM
[6] = system: Tyrosine-protein kinase ABL1 (Homo sapiens), P00519 [M351T]; settings: at 0.1 µM
[7] = system: Tyrosine-protein kinase ABL1 (Homo sapiens), P00519 [M351T]; settings: at 1 µM
[8] = system: Tyrosine-protein kinase ABL1 (Homo sapiens), P00519 [Q252H]; settings: at 0.1 µM
[9] = system: Tyrosine-protein kinase ABL1 (Homo sapiens), P00519 [Q252H]; settings: at 1 µM
[10] = system: Tyrosine-protein kinase ABL1 (Homo sapiens), P00519 [T315I]; settings: at 0.1 µM
[11] = system: Tyrosine-protein kinase ABL1 (Homo sapiens), P00519 [T315I]; settings: at 1 µM
[12] = system: Tyrosine-protein kinase ABL1 (Homo sapiens), P00519 [Y253F]; settings: at 0.1 µM
[13] = system: Tyrosine-protein kinase ABL1 (Homo sapiens), P00519 [Y253F]; settings: at 1 µM
[14] = target: Tyrosine-protein kinase ABL1 (Homo sapiens) (UniProt P00519); settings: at 0.1 µM
[15] = target: Tyrosine-protein kinase ABL1 (Homo sapiens) (UniProt P00519); settings: at 1 µM
[16] = target: ALK tyrosine kinase receptor (Homo sapiens) (UniProt Q9UM73); settings: at 0.1 µM
Chain of ALK tyrosine kinase receptor (Homo sapiens) (Q9UM73 19-1620 limits assumed): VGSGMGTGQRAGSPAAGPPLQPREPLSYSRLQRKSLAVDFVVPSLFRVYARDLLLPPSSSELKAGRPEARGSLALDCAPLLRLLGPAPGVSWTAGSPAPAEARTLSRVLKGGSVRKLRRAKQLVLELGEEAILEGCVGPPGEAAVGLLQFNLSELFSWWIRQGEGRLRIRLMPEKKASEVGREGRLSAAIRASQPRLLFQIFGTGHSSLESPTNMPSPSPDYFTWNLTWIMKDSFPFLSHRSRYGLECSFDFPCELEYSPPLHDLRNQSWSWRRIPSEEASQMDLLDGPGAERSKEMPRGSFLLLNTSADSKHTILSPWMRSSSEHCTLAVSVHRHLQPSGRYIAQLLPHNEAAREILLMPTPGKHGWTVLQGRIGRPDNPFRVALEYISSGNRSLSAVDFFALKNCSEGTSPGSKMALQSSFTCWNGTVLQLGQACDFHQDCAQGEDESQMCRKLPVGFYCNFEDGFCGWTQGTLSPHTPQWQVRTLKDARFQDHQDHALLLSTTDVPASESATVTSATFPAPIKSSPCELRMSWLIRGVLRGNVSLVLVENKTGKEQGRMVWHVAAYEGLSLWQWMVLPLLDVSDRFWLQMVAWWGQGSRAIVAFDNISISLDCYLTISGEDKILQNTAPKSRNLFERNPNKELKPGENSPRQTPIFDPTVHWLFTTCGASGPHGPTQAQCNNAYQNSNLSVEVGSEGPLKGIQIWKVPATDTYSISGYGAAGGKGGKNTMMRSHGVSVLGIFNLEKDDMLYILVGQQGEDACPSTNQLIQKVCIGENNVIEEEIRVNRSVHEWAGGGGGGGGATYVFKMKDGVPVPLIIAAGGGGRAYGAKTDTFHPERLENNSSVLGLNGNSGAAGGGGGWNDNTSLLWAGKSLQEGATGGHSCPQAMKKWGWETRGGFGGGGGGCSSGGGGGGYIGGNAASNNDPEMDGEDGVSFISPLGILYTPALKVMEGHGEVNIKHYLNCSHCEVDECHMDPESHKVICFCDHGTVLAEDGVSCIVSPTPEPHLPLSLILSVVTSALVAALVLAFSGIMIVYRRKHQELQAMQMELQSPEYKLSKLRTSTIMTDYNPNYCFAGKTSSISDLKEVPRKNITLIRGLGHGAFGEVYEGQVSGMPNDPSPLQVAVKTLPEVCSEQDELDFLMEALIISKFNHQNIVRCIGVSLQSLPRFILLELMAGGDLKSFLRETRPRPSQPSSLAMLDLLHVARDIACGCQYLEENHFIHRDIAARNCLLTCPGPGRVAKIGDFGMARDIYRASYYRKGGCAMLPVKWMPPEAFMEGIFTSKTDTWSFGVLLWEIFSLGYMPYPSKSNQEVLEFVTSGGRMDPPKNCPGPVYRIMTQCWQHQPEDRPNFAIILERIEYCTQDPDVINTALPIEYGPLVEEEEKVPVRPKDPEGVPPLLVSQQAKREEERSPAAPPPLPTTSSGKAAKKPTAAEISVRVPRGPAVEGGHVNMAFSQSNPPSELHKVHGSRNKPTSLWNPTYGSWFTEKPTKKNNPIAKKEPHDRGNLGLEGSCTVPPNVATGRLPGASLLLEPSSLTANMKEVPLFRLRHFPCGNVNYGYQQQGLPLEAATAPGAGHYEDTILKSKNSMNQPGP

[17] = target: ALK tyrosine kinase receptor (Homo sapiens) (UniProt Q9UM73); settings: at 1 µM
[18] = target: Tyrosine-protein kinase ABL2 (Homo sapiens) (UniProt P42684); settings: at 0.1 µM
Chain of Tyrosine-protein kinase ABL2 (Homo sapiens) (P42684 whole entry): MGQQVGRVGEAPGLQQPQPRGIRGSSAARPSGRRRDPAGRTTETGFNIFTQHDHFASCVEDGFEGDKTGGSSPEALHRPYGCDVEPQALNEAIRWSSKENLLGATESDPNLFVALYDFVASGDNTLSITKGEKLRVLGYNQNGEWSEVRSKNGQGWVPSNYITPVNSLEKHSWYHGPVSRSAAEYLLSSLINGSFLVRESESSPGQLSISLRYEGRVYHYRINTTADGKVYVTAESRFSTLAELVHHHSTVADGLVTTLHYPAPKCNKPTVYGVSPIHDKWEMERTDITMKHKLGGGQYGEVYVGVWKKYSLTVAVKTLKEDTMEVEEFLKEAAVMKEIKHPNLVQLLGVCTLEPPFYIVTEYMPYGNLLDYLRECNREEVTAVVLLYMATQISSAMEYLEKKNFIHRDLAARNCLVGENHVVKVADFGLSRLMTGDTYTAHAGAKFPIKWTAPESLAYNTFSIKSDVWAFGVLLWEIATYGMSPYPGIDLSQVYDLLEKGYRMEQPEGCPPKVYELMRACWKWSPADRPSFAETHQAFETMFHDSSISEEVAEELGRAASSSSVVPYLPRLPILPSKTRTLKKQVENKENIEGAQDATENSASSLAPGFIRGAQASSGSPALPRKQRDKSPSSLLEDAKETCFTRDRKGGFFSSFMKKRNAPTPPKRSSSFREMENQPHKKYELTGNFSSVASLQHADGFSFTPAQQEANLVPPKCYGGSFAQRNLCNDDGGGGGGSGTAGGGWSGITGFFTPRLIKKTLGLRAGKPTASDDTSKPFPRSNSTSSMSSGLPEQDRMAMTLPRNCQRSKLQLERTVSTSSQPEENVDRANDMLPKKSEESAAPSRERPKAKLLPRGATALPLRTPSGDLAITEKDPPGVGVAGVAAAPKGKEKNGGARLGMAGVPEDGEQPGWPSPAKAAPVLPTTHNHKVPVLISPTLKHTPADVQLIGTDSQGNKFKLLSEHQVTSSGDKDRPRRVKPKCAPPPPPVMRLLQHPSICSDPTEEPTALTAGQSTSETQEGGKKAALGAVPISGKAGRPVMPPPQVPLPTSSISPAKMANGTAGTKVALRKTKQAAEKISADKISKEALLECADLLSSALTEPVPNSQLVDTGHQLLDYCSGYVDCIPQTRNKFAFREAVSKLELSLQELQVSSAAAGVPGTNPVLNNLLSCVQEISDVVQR

[19] = target: Tyrosine-protein kinase ABL2 (Homo sapiens) (UniProt P42684); settings: at 1 µM
[20] = target: Tyrosine-protein kinase receptor UFO (Homo sapiens) (UniProt P30530); settings: at 0.1 µM;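 note: values are mean percent inhibition of AXL from the GSK PKIS screen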
Chain of Tyrosine-protein kinase receptor UFO (Homo sapiens) (P30530 whole entry): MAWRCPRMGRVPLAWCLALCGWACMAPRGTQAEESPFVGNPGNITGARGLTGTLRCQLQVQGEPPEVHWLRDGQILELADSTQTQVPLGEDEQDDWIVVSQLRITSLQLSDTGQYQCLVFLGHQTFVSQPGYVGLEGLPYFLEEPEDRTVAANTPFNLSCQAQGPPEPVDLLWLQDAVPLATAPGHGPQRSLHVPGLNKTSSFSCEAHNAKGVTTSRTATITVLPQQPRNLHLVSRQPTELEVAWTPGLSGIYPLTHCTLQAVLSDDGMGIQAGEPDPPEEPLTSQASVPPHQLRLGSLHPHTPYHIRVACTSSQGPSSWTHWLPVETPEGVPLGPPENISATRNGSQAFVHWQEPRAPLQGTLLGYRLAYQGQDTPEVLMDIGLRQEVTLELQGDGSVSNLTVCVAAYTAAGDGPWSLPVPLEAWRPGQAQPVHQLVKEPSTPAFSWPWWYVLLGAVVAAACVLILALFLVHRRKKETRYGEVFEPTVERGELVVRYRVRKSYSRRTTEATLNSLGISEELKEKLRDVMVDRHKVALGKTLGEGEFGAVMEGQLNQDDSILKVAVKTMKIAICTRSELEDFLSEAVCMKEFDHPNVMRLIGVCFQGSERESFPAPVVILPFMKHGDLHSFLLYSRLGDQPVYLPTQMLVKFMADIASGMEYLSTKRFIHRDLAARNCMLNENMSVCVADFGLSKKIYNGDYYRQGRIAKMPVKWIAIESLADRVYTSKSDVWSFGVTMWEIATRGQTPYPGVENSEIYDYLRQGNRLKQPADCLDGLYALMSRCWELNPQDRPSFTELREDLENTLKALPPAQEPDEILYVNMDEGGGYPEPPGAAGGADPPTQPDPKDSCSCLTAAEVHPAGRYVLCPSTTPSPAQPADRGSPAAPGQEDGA

Chain of Serine/threonine-protein kinase PAK 6 (Homo sapiens) (Q9NQU5 whole entry, looked up): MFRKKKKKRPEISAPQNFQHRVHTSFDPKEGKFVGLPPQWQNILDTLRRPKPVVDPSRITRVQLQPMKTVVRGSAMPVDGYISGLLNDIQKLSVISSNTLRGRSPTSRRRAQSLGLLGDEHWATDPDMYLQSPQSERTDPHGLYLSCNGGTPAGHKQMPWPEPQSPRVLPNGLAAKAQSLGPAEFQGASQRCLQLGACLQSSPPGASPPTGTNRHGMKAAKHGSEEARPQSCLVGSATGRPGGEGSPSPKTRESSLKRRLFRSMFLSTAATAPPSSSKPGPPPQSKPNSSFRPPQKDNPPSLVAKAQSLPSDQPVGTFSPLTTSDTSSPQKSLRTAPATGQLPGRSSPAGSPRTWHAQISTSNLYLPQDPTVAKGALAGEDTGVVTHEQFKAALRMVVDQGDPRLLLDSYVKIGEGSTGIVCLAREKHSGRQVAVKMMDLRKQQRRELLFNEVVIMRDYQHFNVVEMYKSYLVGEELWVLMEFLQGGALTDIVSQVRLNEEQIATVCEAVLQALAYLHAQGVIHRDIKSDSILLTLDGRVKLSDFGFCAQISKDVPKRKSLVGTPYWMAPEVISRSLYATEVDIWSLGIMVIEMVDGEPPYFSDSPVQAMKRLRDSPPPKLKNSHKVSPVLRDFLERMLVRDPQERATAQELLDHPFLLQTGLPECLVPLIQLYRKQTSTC

SMILES	inhibition [1]	inhibition [2]	inhibition [3]	inhibition [4]	inhibition [5]	inhibition [6]	inhibition [7]	inhibition [8]	inhibition [9]	inhibition [10]	inhibition [11]	inhibition [12]	inhibition [13]	inhibition [14]	inhibition [15]	inhibition [16]	inhibition [17]	inhibition [18]	inhibition [19]	inhibition [20]
COc1cc(N2CCN(C(C)C)CC2)ccc1Nc1nc(Nc2cccc3ncccc23)c2cc[nH]c2n1	-4.19%	0.09%	0.59%	2.17%	3.86%	2.31%	3.99%	1.61%	3.51%	1.61%	0.12%	0.03%	2.91%	1.91%	9.59%	51.7%	86.3%	4.93%	8.07%	1.7%
CC1=C(C(=O)Nc2ccc3[nH]nc(C)c3c2)C(c2ccc(C(F)(F)F)cc2)CC(=O)N1 (stereo not given)	6.01%	2.57%	3.48%	4.06%	4.03%	1.49%	4.65%	4.49%	3.3%	3.82%	2.86%	4.61%	1.36%	7.68%	9.26%	3.26%	6.8%	7.56%	7.08%	-3.17%
CS(=O)(=O)CCNCc1ccc(-c2ccc3ncnc(Nc4ccc(OCc5ccccc5)cc4)c3c2)o1	-0.08%	2.13%	3.38%	4.24%	5.36%	2.42%	4.54%	3.95%	5.12%	1.78%	4.95%	2.39%	4.13%	5.38%	5.59%	2.33%	2.76%	2.73%	4.87%	-3.92%
CN1CCC(C(=O)Nc2n[nH]c3nc(-c4ccc(O)cc4)c(Br)cc23)CC1	-4.52%	2.77% and -0.12%	13.4% and 6.5%	4.9% and 3.81%	15.7% and 13.9%	1.55% and 2.92%	13.9% and 9.89%	3.16% and 3.78%	17.1% and 15.7%	2.49% and 2.76%	22.5% and 15.6%	3.92% and 2.19%	15.1% and 9.74%	0.28% and 3.94%	10.7% and 12.2%	2.7% and 5.6%	31.6% and 35.4%	-0.95% and 2.31%	4.33% and 4.83%	-5.65% and -3.46%
Cc1ccc(-c2cc3c(NC(=O)C4CC4)ncnc3o2)cc1	1.82%	5.52%	18.3%	5.91%	24.2%	3.97%	22.8%	6.11%	23.7%	4.71%	14%	7.48%	29.1%	5.87%	30.4%	4.09%	10.7%	3.64%	2.5%	-6.86%
CS(=O)(=O)CCNCc1ccoc1-c1ccc2ncnc(Nc3ccc(OCc4ccccc4)cc3)c2c1	-2.12%	-3.3%	0.24%	0.81%	-0.01%	0.87%	-0.25%	1.54%	1.56%	1.58%	0.75%	0.71%	-0.62%	2.05%	0.92%	-0.16%	1.21%	1.41%	3.46%	-0.99%
CN1CCC(n2cnc(-c3ccc(F)cc3)c2-c2ccnc(NCCO)n2)CC1	-2.04%	2.22%	5.59%	3.64%	6.05%	0.67%	7.5%	5.69%	4.05%	3.06%	6.42%	2.79%	4.11%	3.67%	6.5%	3.71%	5.43%	3.07%	2.99%	-4.58%
CCS(=O)(=O)c1ccc(OC)c(Nc2ncc(-c3cccc(C(C)=O)c3)o2)c1	7.27%	15.3%	61.6%	19.3%	67.3%	20.5%	68.5%	30.4%	78%	2.67%	8.41%	25.4%	72.3%	13.4%	60.2%	2.32%	2.87%	13%	60.8%	-3.14%
COc1ccccc1-c1cc(/C=C2\C(=O)Nc3ncc(Br)cc32)cc(Br)c1O	-6.64%	5.22%	22.3%	6.17%	21.9%	5.09%	19.8%	6.3%	20.5%	1.82%	5.39%	5.65%	20%	4.63%	27.9%	2.62%	6.47%	3.44%	15.1%	-9.46%
CNC(=O)c1ncccc1Nc1nc(Nc2cc3c(cc2OC)CCCN3C(=O)CN(C)C)nc2[nH]ccc12	3.38%	2.91%	2.97%	2.6%	2.23%	1.84%	0.31%	3.06%	3.95%	3.72%	2.23%	3.84%	3.74%	4.98%	7.6%	94.4%	90.8%	2.06%	5.83%	10.8%
COc1cc(Nc2ncc(-c3ccccc3)o2)cc(OC)c1	-4.99%	5.8%	23.1%	9.34%	39.7%	8.13%	41.1%	9.25%	33.6%	4.18%	13.2%	13.2%	50.9%	8.41%	35.4%	2.73%	4.06%	5.68%	29.4%	-6.45%
CN(c1ccc(NC(=O)NCCN2CCOCC2)cc1)c1ccnc(Nc2ccc(CS(C)(=O)=O)cc2)n1	9.1%	2.54%	14.2%	4.8%	26.3%	3.59%	36.8%	8.57%	39.3%	6.6%	30.3%	6.51%	22.1%	4.29%	21.8%	2.33%	5.11%	6.09%	36%	-1.83%
COc1ccc(Nc2ncc(-c3ccccc3)o2)cc1OC	-2.99%	4.59%	32.7%	10.7%	53.6%	10.2%	56.2%	7.95%	44.7%	1.08%	18.9%	11.1%	54.3%	7.03%	58%	1.69%	4.78%	9.21%	57.1%	0.18%
COc1cc2c(cc1Nc1nc(Nc3cccc(F)c3C(N)=O)c3cc[nH]c3n1)N(C(=O)CN1CCN(C(C)C)CC1)CC2	-0.05%	-0.8%	-0.74%	-1.59%	0.65%	-1.33%	2.97%	-0.13%	3.8%	-0.82%	2.05%	-2.26%	1.07%	-1.27%	-0.09%	62.8%	82.3%	-1.03%	-1.11%	-1.56%
c1cnn2ncc(-c3ccnc(NCCCN4CCOCC4)n3)c2c1	-5.92%	1.77%	1.98%	3.45%	3.75%	1.48%	0.71%	3.41%	2.1%	2.37%	3.23%	4.67%	1.93%	2.22%	6.5%	2.15%	3.78%	2.25%	1.19%	-7.99%
COC(=O)Nc1nc2ccc(Oc3ccc(NC(=O)Nc4cc(C(F)(F)F)ccc4F)cc3)cc2s1	-8.13%	17.2%	66.8%	65.9%	92.3%	76.6%	93.3%	75.1%	91.4%	78.8%	92.6%	32.2%	75.7%	42.7%	79.8%	0.95%	6.26%	51.4%	73.6%	13.7%
Nc1nccc(-c2c(-c3ccc(F)cc3)ncn2C2CCNCC2)n1	-8.13% and -0.6%	-2.24% and 1.83%	-1.66% and 0.75%	-1.77% and 0.86%	3.78% and 0.72%	-2.76% and 1.38%	4.44% and 1.12%	-0.74% and -0.69%	4.57% and 2.57%	-3.43% and 2.15%	1.38% and 1.78%	-2.62% and 1.74%	3.43% and 4.65%	-2.44% and 0.45%	7.89% and 5.4%	-2.83% and 0.4%	-1.85% and 1.82%	-2.01% and -0.73%	3% and 19.3%	3.6% and 1.09%
O=C(O[C@H]1CN[C@H](C#Cc2cc3ncnc(Nc4ccc5c(cnn5Cc5ccccc5)c4)c3s2)C1)N1CCOCC1	0.8%	0.73%	0.29%	-0.26%	1.3%	2.14%	-0.2%	0.53%	0.83%	-1.97%	0.36%	-0.26%	0.7%	-0.22%	2.55%	-0.47%	0.05%	-0.58%	2.25%	0.41%
Cc1nnc(-c2cccc(-c3ccc(C(=O)NCC4CC4)cc3)c2)o1	-1.37%	4.38%	4.87%	4.09%	6.67%	2.13%	5.6%	4.31%	5.92%	4.43%	5.17%	2.61%	4.27%	5.41%	9.95%	3.15%	5.21%	3.81%	9.01%	-9.15%
